In PubChem BioAssay (EPA / NIEHS) one finds outcome and AC50 data, which are given here for five molecules.

The source holds several records for some structures; these can differ, active in one and inactive in another. Calls of active or inactive are those of the source. The calls were made as follows: active = hit-call score of the fitted dose curve at least 0.9, where 1 is the maximum; inactive = score below 0.9.

The term AC50 denotes the concentration giving half of the maximal activity seen.

Test [1] addresses Bile acid receptor (Homo sapiens) (UniProt Q96RI1). The experiment in a line: ATG_IR1_CIS: Attagene CIS-FACTORIAL HepG2 Assay for human Nuclear Receptor Subfamily 1 Group H Member 4 (NR1H4), IR1 submotif (AID 2282946). The following applies: IR1 reporter transcription, actives raise or lower the signal. The method in brief:
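HepG2 cells transiently transfected with multiplexed cis-element reporter units read endogenous transcription factor activity. After 24 h compound exposure, reporter mRNA was quantified by RT-PCR, fluorescent labelling, HpaI digestion and capillary electrophoresis; bidirectional fitting versus DMSO baseline.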

Test [2] is described as follows: ATG_GRE_CIS: Attagene CIS-FACTORIAL HepG2 Assay for human Glucocorticoid Response Elements (GRE) (AID 2282947). The settings on record: HepG2 GRE cis-reporter, Attagene multiplex mRNA; actives raise or lower the signal. The method in brief: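 Reporter transcripts read by RT-PCR with capillary electrophoresis fluorescence after a 24 h chemical exposure of HepG2 cells transiently transfected with multiple cis-element reporter units. Gain or loss fitted against DMSO.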

Test [3] in a line: ATG_ISRE_CIS: Attagene CIS-FACTORIAL HepG2 Assay for human Interferon Regulatory Factor 1 (IRF1) binding to an Interferon-Stimulated Response Element (ISRE) (AID 2282948). The settings on record: HepG2 ISRE cis-reporter (Attagene), mRNA transcription readout; actives raise or lower the signal. The gist of the method: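 Multiplexed mRNA reporter readout in human liver HepG2 cells: cis-element-driven reporters transfected, compound added for 24 h, transcripts amplified, fluorescently labelled and sized by capillary electrophoresis; curve fitting bidirectional against DMSO.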

Test [4] is described as follows: ATG_M_06_CIS: Attagene CIS-FACTORIAL HepG2 Assay for M06 Transcription Factor (Internal Marker) (AID 2282950). The following applies: HepG2 Attagene CIS-FACTORIAL M06 internal marker reporter; actives raise or lower the signal. The gist of the method: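 HepG2 cells transiently transfected with cis-regulated multiple reporter transcription units were exposed to chemical for 24 h; reporter mRNA was quantified by RT-PCR, 6-FAM primer labelling, HpaI digestion and capillary electrophoresis, fitted bidirectionally against DMSO.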

In test [5] the target is Hypoxia-inducible factor 1-alpha (Homo sapiens) (UniProt Q16665). The experiment in a line: ATG_HIF1a_CIS: Attagene CIS-FACTORIAL HepG2 Assay for human Hypoxia Inducible Factor 1 (HIF1A) (AID 2282951). The settings on record: HepG2 Attagene cis-factorial HIF1a reporter transcription; actives raise or lower the signal. The method in brief: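 Transient MRTU transfection of human HepG2 liver cells, 24 h compound treatment, then total RNA isolation, oligo(dT) reverse transcription, PCR amplification, fluorescent labelling and capillary electrophoresis of reporter fragments. Gain or loss relative to DMSO.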
Sequence of Hypoxia-inducible factor 1-alpha (Homo sapiens) (Q16665 whole entry, looked up, the tested form may be a part): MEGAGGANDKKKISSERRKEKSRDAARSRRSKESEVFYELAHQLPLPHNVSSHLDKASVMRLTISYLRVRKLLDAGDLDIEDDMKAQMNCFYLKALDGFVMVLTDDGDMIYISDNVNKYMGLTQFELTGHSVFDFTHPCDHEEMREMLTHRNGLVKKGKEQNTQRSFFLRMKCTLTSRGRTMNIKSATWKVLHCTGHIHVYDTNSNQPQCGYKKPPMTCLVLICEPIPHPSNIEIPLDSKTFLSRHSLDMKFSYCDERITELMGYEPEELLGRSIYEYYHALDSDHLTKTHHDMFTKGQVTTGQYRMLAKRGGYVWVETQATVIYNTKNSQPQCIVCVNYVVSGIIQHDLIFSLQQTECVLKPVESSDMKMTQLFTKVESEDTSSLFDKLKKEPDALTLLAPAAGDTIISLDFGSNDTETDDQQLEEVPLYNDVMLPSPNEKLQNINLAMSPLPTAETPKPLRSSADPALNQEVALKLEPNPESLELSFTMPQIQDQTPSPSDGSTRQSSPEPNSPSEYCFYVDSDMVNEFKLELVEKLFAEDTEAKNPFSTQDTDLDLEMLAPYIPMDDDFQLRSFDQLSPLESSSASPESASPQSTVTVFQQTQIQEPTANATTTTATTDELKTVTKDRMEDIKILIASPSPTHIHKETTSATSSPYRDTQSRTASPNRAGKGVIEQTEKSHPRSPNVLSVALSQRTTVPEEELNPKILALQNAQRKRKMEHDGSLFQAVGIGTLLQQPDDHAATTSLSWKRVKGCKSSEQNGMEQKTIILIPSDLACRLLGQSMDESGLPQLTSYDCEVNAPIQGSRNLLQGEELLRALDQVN

Test [6] concerns the target Hepatocyte nuclear factor 6 (Homo sapiens) (UniProt Q9UBC0). The test is described as follows: ATG_HNF6_CIS: Attagene CIS-FACTORIAL HepG2 Assay for human Hepatocyte Nuclear Factor 6 (HNF6) (AID 2282952). The settings on record: HepG2 Attagene cis-factorial HNF6 reporter transcription; actives raise or lower the signal. The gist of the method: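 Using cis-element reporters in HepG2 liver cells, the assay tracks endogenous factor-driven transcription 24 h post-dosing. Signal comes from 6-FAM-labelled, HpaI-digested RT-PCR fragments, with gain or loss scored against DMSO.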

The target in test [7] is Heat shock factor protein 1 (Homo sapiens) (UniProt Q00613). The test is described as follows: ATG_HSE_CIS: Attagene CIS-FACTORIAL HepG2 Assay for human Heat Shock Transcription Factor 1 (HSE) (AID 2282953). The following applies: HepG2 HSE cis-reporter, Attagene RNA transcription; actives raise or lower the signal. The method in brief:
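HepG2 cells transiently transfected with multiple reporter transcription units under cis-regulatory promoter control, measuring endogenous transcription factor activity. After 24 h chemical exposure, reporter mRNA quantified by RT-PCR, fluorescent labelling, HpaI digestion and capillary electrophoresis; bidirectional fit versus DMSO.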

The nature of test [8]: ATG_MRE_CIS: Attagene CIS-FACTORIAL HepG2 Assay for human Metal Responsive Element (MRE) (AID 2282954). The following applies: HepG2 MRE cis-reporter transcription, Attagene multiplex; actives raise or lower the signal. The gist of the method:
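Endogenous MRE-dependent transcription read as reporter mRNA in transiently transfected human HepG2 cells at 24 h. RNA reverse-transcribed, PCR-amplified, labelled and resolved by capillary electrophoresis; gain or loss relative to DMSO.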

Test [9] is described as follows: ATG_PBREM_CIS: Attagene CIS-FACTORIAL HepG2 Assay for human Phenobarbital-responsive Enhancer Module (PBREM) (AID 2282955). The settings on record: HepG2 PBREM cis-reporter, Attagene multiplexed transcription; actives raise or lower the signal. The method in brief: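 Endogenous transcription factors in human liver HepG2 cells drive a PBREM cis-element reporter, whose transcript level after 24 h treatment is quantified by RT-PCR with capillary electrophoresis; activity fitted in both directions against DMSO.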

The target of test [10] is Paired box protein Pax-6 (Homo sapiens) (UniProt P26367). The test is described as follows: ATG_Pax6_CIS: Attagene CIS-FACTORIAL HepG2 Assay for human Paired Box 6 (PAX6) (AID 2282956). The following applies: HepG2 CIS-FACTORIAL PAX6 reporter transcription, RNA readout; actives raise or lower the signal. The method in brief: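 Fluorescent RT-PCR products separated by capillary electrophoresis report PAX6-linked promoter mRNA in HepG2 cells 24 h post-dose. Curves fitted bidirectionally, DMSO as negative control.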
Sequence of Paired box protein Pax-6 (Homo sapiens) (P26367 whole entry, looked up): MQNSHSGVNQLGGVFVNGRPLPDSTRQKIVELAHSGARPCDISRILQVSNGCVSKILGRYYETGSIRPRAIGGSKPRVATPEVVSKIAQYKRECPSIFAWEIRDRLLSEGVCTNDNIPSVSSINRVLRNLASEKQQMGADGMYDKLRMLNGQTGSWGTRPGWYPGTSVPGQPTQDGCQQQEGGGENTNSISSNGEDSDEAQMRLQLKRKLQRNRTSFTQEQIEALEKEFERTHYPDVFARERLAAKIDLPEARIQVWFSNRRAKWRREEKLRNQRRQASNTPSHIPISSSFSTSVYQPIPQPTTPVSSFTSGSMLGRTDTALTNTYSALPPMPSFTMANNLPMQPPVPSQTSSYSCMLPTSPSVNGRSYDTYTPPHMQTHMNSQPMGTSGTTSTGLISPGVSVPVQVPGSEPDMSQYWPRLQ

Test [11] can be described thus: ATG_PXRE_CIS: Attagene CIS-FACTORIAL HepG2 Assay for human Pregnane X Receptor Element (PXRE) (AID 2282957). The following applies: HepG2 Attagene CIS-FACTORIAL PXRE reporter, mRNA; actives raise or lower the signal. The method in brief: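 Using HepG2 transfected with multiple reporter transcription units, endogenous factor-driven transcription was scored as reporter mRNA after 24 h exposure.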

A short description of test [12]: ATG_PPRE_CIS: Attagene CIS-FACTORIAL HepG2 Assay for human Peroxisome Proliferator-activated Response Element (PPRE) (AID 2282958). The settings on record: HepG2 PPRE cis-element reporter, Attagene transcription factor profiling; actives raise or lower the signal. The method in brief:
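HepG2, transient MRTU transfection (cis promoter elements, endogenous TFs). 24 h dosing. RNA → oligo(dT) RT → PCR → 6-FAM primer extension → HpaI digest → CE. Bidirectional fit vs DMSO.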

Test [13] can be described thus: ATG_Sox_CIS: Attagene CIS-FACTORIAL HepG2 Assay for human SRY-box transcription factor (SOX) (AID 2282960). The following applies: HepG2 Attagene cis-factorial SOX reporter, mRNA; actives raise or lower the signal. The method in brief: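 Endogenous factor activity in human liver HepG2 cells carrying transfected cis-regulated reporter units. RNA taken 24 h post-dose, reverse-transcribed, PCR-amplified and sized by capillary electrophoresis. Gain or loss of signal fitted relative to DMSO.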

Test [14] deals with Transcription factor Sp1 (Homo sapiens) (UniProt P08047). The test is described as follows: ATG_Sp1_CIS: Attagene CIS-FACTORIAL HepG2 Assay for human Specificity Protein 1 (Sp1) (AID 2282961). The following applies: HepG2 Sp1 cis-reporter transcription, actives raise or lower the signal. The gist of the method:
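Transient MRTU-transfected HepG2, 24 h compound exposure. Total RNA → oligo(dT) RT → PCR of reporter → 6-FAM primer extension → HpaI digest → CE. Endpoint fitted both directions vs DMSO.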

Test [15] in a line: ATG_SREBP_CIS: Attagene CIS-FACTORIAL HepG2 Assay for human Sterol Regulatory Element Binding (SREBP) (AID 2282962). The following applies: HepG2 Attagene cis-factorial SREBP reporter, mRNA; actives raise or lower the signal. The method in brief:
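Endogenous factor activity is measured in HepG2 through multiplexed reporter units under cis-element control. Following a 24 h incubation, reporter transcripts are reverse-transcribed, PCR-amplified and sized by capillary electrophoresis; activity is fitted in both directions relative to DMSO.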

The target in test [16] is Signal transducer and activator of transcription 3 (Homo sapiens) (UniProt P40763). The test is described as follows: ATG_STAT3_CIS: Attagene CIS-FACTORIAL HepG2 Assay for human Signal Transducer and Activator of Transcription 3 (STAT3) (AID 2282963). The following applies: HepG2, Attagene cis-factorial STAT3 reporter transcription; actives raise or lower the signal. The method in brief:
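Readout is reporter transcript quantified by RT-PCR and capillary electrophoresis, with 6-FAM primer extension and HpaI digestion. Total RNA is taken 24 h after dosing transiently transfected HepG2 carrying cis-regulated reporter units. Bidirectional fit against DMSO.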

Test [17] in a line: ATG_TA_CIS: Attagene CIS-FACTORIAL HepG2 Assay for human TA Basal Promoter (AID 2282964). The following applies: HepG2 Attagene CIS-factorial TA basal promoter reporter; actives raise or lower the signal. The gist of the method: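 HepG2 cells transiently transfected with multiplexed cis-promoter reporter units, dosed 24 h. Reporter mRNA measured by RT-PCR, 6-FAM labelling, HpaI digestion and capillary electrophoresis; bidirectional fit versus DMSO baseline, serving as background control.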

The nature of test [18]: ATG_TCF_b_cat_CIS: Attagene CIS-FACTORIAL HepG2 Assay for human T-Cell-Factor with beta-catenin (TCF/b-cat) (AID 2282965). The following applies: HepG2 TCF/beta-catenin cis-reporter transcription, actives raise or lower the signal. The gist of the method: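 Endogenous transcription factor activity is captured through cis-promoter reporter constructs transiently introduced into human HepG2 liver cells. Induced reporter mRNA is measured after 24 h and fitted bidirectionally relative to DMSO.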

Test [19] in a line: ATG_M_32_CIS: Attagene CIS-FACTORIAL HepG2 Assay for M32 Transcription Factor (Internal Marker) (AID 2282949).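 Also: background control marker of the multiplexed CIS panel rather than a real target.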 The following applies: HepG2 Attagene cis-factorial M32 reporter, mRNA; actives raise or lower the signal. The gist of the method: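 HepG2 human liver cells transiently transfected with cis-promoter-driven multiple reporter transcription units, dosed 24 h. Reporter mRNA quantified by RT-PCR, FAM-labelled primer extension, HpaI digest and capillary electrophoresis; bidirectional fit versus DMSO baseline.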

The nature of test [20]: ATG_RORE_CIS: Attagene CIS-FACTORIAL HepG2 Assay for human RAR-related Orphan Receptor Element (RORE) (AID 2282959). The following applies: HepG2 Attagene cis-factorial RORE reporter, mRNA; actives raise or lower the signal. The method in brief: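 Transient MRTU transfection of human HepG2 liver cells (FuGene 6); 24 h compound exposure; TriZol RNA, oligo(dT) RT, PCR, FAM labeling, HpaI cut, CE fragment analysis. DMSO = negative control/baseline.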

Sequence of Heat shock factor protein 1 (Homo sapiens) (Q00613 whole entry, looked up): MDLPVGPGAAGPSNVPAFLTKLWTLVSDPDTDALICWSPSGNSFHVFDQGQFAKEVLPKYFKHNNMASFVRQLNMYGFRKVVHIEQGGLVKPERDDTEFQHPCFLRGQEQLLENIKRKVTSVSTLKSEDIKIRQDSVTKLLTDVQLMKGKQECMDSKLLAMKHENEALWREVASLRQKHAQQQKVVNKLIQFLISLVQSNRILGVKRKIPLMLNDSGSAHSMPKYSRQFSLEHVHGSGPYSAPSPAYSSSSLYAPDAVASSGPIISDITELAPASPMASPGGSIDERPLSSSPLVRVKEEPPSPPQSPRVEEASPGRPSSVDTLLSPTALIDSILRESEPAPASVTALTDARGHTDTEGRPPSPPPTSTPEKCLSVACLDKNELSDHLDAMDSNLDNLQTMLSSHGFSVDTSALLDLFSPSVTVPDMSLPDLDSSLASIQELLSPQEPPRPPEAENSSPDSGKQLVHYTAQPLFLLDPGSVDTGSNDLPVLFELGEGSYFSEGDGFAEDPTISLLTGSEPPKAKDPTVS
Sequence of Transcription factor Sp1 (Homo sapiens) (P08047 whole entry, looked up): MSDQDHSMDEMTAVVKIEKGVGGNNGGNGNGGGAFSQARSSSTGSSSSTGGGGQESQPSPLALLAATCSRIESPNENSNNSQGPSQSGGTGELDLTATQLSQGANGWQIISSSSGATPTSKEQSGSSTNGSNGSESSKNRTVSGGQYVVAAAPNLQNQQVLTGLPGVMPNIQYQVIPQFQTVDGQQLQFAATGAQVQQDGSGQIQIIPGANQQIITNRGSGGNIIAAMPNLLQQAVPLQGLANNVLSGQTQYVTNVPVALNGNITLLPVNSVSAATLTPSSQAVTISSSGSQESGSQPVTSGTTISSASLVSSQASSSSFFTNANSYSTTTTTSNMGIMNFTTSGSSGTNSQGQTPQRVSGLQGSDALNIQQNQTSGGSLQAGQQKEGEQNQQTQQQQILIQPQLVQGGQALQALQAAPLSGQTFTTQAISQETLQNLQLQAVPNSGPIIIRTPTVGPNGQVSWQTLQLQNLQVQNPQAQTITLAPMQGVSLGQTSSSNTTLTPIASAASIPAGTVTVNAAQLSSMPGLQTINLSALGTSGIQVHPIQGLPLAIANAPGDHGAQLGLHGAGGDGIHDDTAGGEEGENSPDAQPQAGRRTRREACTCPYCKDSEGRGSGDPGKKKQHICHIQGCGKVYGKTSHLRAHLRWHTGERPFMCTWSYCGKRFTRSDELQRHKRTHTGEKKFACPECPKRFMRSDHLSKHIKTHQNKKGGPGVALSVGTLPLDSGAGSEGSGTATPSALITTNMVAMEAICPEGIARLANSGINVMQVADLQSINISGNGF
Sequence of Bile acid receptor (Homo sapiens) (Q96RI1 whole entry, looked up): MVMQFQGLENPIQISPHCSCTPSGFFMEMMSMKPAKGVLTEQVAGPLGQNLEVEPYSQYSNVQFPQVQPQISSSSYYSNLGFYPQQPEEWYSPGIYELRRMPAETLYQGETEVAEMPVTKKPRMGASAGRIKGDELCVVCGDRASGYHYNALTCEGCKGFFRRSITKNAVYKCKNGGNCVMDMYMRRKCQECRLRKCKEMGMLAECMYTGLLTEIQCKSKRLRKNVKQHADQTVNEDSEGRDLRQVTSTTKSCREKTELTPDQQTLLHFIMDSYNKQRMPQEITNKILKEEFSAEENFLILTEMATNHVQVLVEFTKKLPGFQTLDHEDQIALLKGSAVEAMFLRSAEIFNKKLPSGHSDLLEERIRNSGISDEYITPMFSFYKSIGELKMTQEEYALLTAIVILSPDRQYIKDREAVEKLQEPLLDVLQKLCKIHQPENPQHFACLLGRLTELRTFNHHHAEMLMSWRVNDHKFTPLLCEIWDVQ
Sequence of Signal transducer and activator of transcription 3 (Homo sapiens) (P40763 whole entry, looked up): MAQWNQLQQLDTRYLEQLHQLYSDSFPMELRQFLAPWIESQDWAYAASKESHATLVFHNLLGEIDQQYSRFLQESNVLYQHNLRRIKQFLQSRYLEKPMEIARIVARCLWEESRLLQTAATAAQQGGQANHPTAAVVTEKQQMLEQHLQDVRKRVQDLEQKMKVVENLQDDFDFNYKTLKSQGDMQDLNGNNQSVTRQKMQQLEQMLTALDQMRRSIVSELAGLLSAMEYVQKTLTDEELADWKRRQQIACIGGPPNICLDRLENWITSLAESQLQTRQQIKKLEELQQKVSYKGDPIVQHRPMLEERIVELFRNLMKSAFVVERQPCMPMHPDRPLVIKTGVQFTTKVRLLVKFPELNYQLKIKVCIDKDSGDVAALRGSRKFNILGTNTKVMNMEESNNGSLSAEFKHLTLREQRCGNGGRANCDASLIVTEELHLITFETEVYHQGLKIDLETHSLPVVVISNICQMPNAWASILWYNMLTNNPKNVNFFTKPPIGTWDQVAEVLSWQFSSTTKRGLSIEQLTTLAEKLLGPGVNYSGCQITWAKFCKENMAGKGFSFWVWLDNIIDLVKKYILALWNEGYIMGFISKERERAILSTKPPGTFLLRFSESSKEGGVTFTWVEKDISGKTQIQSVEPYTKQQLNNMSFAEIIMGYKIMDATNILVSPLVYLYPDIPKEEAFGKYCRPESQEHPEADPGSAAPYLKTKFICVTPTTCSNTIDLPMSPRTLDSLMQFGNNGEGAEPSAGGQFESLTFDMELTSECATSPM
Sequence of Hepatocyte nuclear factor 6 (Homo sapiens) (Q9UBC0 whole entry, looked up, the tested form may be a part): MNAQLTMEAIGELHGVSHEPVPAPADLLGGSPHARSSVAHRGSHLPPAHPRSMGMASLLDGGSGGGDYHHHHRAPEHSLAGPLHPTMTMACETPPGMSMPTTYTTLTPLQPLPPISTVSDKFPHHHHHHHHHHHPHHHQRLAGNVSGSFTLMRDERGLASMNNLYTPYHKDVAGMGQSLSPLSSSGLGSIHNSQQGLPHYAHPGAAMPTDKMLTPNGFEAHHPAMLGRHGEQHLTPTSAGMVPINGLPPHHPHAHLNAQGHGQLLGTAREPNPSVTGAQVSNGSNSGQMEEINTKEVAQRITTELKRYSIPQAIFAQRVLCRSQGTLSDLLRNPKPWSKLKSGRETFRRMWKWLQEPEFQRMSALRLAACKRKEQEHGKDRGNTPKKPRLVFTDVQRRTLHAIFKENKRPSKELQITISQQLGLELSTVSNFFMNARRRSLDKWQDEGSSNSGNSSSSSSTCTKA

Consider `O=C(O)C(F)(OC(F)(F)C(F)(F)C(F)(F)F)C(F)(F)F` (stereo not drawn), for which the call in test [1], in [2], in [3], in test [4], in test [5] and in test [6] was inactive. Further, the molecule was classed as inactive in test [7], in test [8], in test [9], in [10], in test [11] and in [12]. Besides, the molecule was classed as inactive in test [13], in test [14], in test [15], in test [16], in test [17] and in test [18]. Further, the AC50 in test [12] is 74.8 µM (active).

With `O=S(=O)(F)C(F)(F)C(F)(F)C(F)(F)C(F)(F)C(F)(F)C(F)(F)C(F)(F)C(F)(F)F`, the result in test [1], in test [2], in [3], in [19], in test [4] and in test [5] was inactive. In addition, the outcome in test [6], in [7], in test [8], in test [9], in [11] and in test [12] was inactive. Further, the result in test [13], in [14], in test [15], in test [16], in test [17] and in test [18] was inactive.

For `O=[N+]([O-])c1ccc(Cl)c(Cl)c1`, the call in test [1], in test [2], in test [3], in [4], in [5] and in test [6] was inactive. Further, the molecule was classed as inactive in [7], in test [8], in test [9], in test [10], in test [12] and in test [20]. Besides, the call in test [13], in test [14], in test [15], in test [16], in test [17] and in test [18] was inactive. Further, the AC50 in test [11] was 49.2 µM (active).

Consider `Cc1ccc2c(c1N)C(=O)c1ccccc1C2=O`, for which the molecule was classed as inactive in test [1], in [2], in test [3], in test [19], in [4] and in [5]. Also, the molecule was classed as inactive in test [6], in test [7], in test [8], in test [9], in test [12] and in [20]. Further, the call in test [13], in test [14], in test [15], in test [16], in test [17] and in test [18] was inactive. For the same molecule, in test [11], the concentration at half-maximal activity (AC50) was 4.09 µM (active).

For `Cc1c([N+](=O)[O-])cc2c(c1[N+](=O)[O-])C(C)(C)CC2(C)C`, the molecule was called inactive in [1], in test [2], in [3], in [19], in test [4] and in test [5]. For the same molecule, the result in test [6], in test [7], in [8], in test [9], in [12] and in [20] was inactive. Also, the outcome in test [13], in test [14], in [16], in test [17] and in [18] was inactive. The concentration at half-maximal activity (AC50) in test [11] was 0.964 µM (active).
